# The list is not random: actives were taken first. Their share in the collection is about 9.8%.
# CBFb RUNX1 block – CBF-beta/RUNX1 interaction disruption | Q01196+Q13951 | AlphaScreen CBFb-His/RUNX1-biotin binding, biochemical | Potency, µM (highest dose often 59.8 µM), without a hit: at the top dose activity, negative = inhibition, actives largely listed as inhibitors | 230,000 tested, under 10 active | AID 1477; active = well fitted curve in the direction sought with a large enough effect; inconclusive = small, poorly fitted or top-dose-only effect, or another doubt; inactive = no such curve, though single readings can be large; an effect the other way counts as inactive or inconclusive; note: % of control where 0% means no effect
# Target sequence (Q01196 whole entry, looked up): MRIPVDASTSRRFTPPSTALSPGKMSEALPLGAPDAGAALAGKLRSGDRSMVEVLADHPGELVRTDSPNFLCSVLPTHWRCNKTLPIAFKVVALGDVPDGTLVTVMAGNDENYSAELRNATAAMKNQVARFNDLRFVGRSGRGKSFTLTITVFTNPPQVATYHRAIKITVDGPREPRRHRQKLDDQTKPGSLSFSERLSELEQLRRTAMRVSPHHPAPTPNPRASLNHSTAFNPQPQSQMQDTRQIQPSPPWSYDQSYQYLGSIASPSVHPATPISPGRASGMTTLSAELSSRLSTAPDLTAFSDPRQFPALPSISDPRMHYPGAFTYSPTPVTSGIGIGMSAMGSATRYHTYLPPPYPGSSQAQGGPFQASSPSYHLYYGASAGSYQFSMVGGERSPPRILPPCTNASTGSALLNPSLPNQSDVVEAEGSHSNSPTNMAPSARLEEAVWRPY
# Target sequence (Q13951 whole entry, looked up): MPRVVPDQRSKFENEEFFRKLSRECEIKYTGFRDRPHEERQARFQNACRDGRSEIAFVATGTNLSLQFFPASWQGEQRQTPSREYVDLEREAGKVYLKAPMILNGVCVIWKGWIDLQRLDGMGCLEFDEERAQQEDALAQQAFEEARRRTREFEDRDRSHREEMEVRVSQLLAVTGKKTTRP
#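 Bead-based AlphaScreen assay; binding partners His-tagged CBF-beta and biotinylated RUNX1 at 30 nM each. Compound exposure 15 min after a 20-min protein preincubation; bead step 90 min; all steps at room temperature.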
# HPGD block – inhibitors of human 15-hydroxyprostaglandin dehydrogenase (HPGD); 150,000 compounds, 4.3% hits; purified HPGD, NADH fluorescence kinetic, PGE2 substrate; AID 894; Potency, µM, without a hit: at the highest dose activity change, negative = inhibition, usual class: inhibitors; P15428; note: potency is the fitted concentration of half-maximal effect; % is set by controls: 0 for no effect and ±100 for the full control effect
#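 NADH formation kinetics: reaction with 30 uM PGE2 and 1 mM NAD+ (final), 20 nM enzyme, Tris-HCl pH 8 with Tween 20, after 15 min compound preincubation at room temperature. Fluorescence change, last versus first of five reads.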
# ALDH1A1 block – ALDH1A1 (human) enzyme inhibition; Potency, µM (top dose mostly 75.3 µM), inactives show top-dose activity, negative = inhibition, most hits filed as inhibitors; Purified ALDH1A1, NADH fluorescence, propionaldehyde substrate; 220,000 compounds, 7.3% hits; P00352;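 note: potency is the fitted concentration of half-maximal effect; plate controls were no enzyme wells and a reference inhibitor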
# HTT ATP protect – protects HTT-Q103 PC12 cells, measured by ATP. 230,000 compounds, 0.14% hits. AID 1471. PC12 HTT-Q103 induced, cytoprotection, ATP luminescence, 40 h. Potency, µM (highest dose often 56.4 µM), without a hit: cytoprotection (ATP increase), usual class: activators; active = well fitted curve in the direction sought with a large enough effect; inconclusive = small, poorly fitted or top-dose-only effect, or another doubt; inactive = no such curve, though single readings can be large; an effect the other way counts as inactive or inconclusive; note: potency is the fitted concentration of half-maximal effect; % of control where 0% means no effect; nearly all actives have a fitted effect of over 45% in size
#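 PC12 cells stably carrying ecdysone-inducible Htt exon 1 (Q103)–GFP were induced with 100 nM tebufenozide (final) alongside library compounds in a dose series. Cytoprotection was scored as retained ATP by ATPlite luminescence.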
# HttQ103 aggreg – inhibitors of mutant huntingtin aggregate formation in PC12 cells | PC12 HttQ103-GFP aggregates, Acumen cytometry, 40 h | Potency, µM (highest dose often 46.1 µM), for the others: at the top dose activity change, negative = inhibition, hits mostly inhibitors | 220,000 compounds, 1.1% hits | AID 1688; active = well fitted curve in the direction sought with a large enough effect; inconclusive = small, poorly fitted or top-dose-only effect, or another doubt; inactive = no such curve, though single readings can be large; an effect the other way counts as inactive or inconclusive; note: potency is the fitted concentration of half-maximal effect; % is set by controls: 0 for no effect and ±100 for the full control effect; nearly all actives have a fitted effect of over 60% in size
#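 Huntingtin Q103 exon 1–GFP aggregates in induced PC12 cells (100 nM tebufenozide) were quantified by cytometry from lysates, with compounds dosed in titration.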
# KDM4E inh – inhibitors of human JMJD2E histone demethylase; B2RXH2; JMJD2E catalytic domain, FDH-coupled NADH fluorescence (FDH is formaldehyde dehydrogenase); Potency, µM (top dose mostly 57.1 µM), without a hit: at the highest dose activity change, negative = inhibition, hits mostly inhibitors; 230,000 compounds, 1.6% hits;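 note: potency is the fitted concentration of half-maximal effect; 0% = wells with enzyme and -100% = buffer wells without enzyme; nearly all actives have a fitted effect of over 50% in size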
# The depositor's hits bear a star; u = inconclusive; x = not tested or not shown; [ ] = another dose, or the depositor's remark. Unless noted, calls come from the whole dose curve; as a rule, active = well fitted inhibition curve with a large enough effect (not every such curve was filed as active); inconclusive = small, poorly fitted or top-dose-only effect, or another doubt; inactive = no such curve, though single readings can be large or run the other way.
SMILES,CBFb RUNX1 block,HPGD block,ALDH1A1 block,HTT ATP protect,HttQ103 aggreg,KDM4E inh
CCCC(C(=O)O)N1C(=O)/C(=C/c2cccn2C)SC1=S (stereo not given),-12%,18µM*,-2%,6%[10 µM],u,1%
COc1ccc(-n2nc3c(c2NC(=O)c2ccc(S(=O)(=O)N4CCOCC4)cc2)CS(=O)C3)cc1 (stereo not given),4%,x,2.5µM*,-2%,-13%,7%
c1ccc(OCc2nn3c(Cn4cnc5ccccc54)nnc3s2)cc1,-4%,11µM*,19µM*,11%,-18%,-5%
CCc1ccc2c(c1)C1(NN=C(c3ccc(C)cc3)S1)C(=O)N2 (stereo not given),-23%,u,u,15%[10 µM],22µM*,u
COc1ccc(-c2cc(=S)ss2)cc1,x,x,x,-10%,12%,x
CCOC(=O)N1CCN(Cc2nc3c(c(=O)[nH]c(=O)n3C)n2CCCc2ccccc2)CC1,8%,3%,u,-30%,u,-4%
Cc1sc(NC(=O)/C=C/C(=O)O)c(C(N)=O)c1-c1ccc(C(C)(C)C)cc1,-4%,25µM*,13µM*,-1%[10 µM],-4%,-18%
Cc1cc(C)c(S(=O)(=O)NC(C)C)c(C)c1-n1cnnn1,3%,x,2%,1%[10 µM],-12%[9.22 µM],-16%
Cc1ccc(S(=O)(=O)c2nc(S(C)(=O)=O)sc2NCC2CCCO2)cc1 (stereo not given),-2%,-9%,u,-30%,-2%,-3%
COc1ccccc1/C=C/C=N/n1c(-c2ccc(Cl)cc2)n[nH]c1=S,-7%,x,11µM*,-16%[10 µM],-6%[9.22 µM],u
CC1(C)CC2CN(C(=O)Cc3ccccc3)C(C)(C2)C1 (stereo not given),4%,x,18µM*,-13%,6%,-6%
Cc1ccc(C2/C(=C(/O)c3cnn(-c4ccccc4)c3C)C(=O)C(=O)N2CCN2CCOCC2)o1 (stereo not given),-6%,-18%,7.9µM*,-46%,17%,-28%
Cc1nn(-c2ccc(F)cc2)c2sc(C(=O)N3CCCCCC3)cc12,7%,16µM*,35µM*,6%,u,-1%
CNC(=S)NNC(=O)c1cccc(C(F)(F)F)c1,11%,-14%,0%,-7%[10 µM],8%,9%
CCN1CCN(c2nc3c(C)cccn3c(=O)c2/C=C(\C#N)S(=O)(=O)c2ccccc2)CC1,11%,-12%,22µM*,-11%[10 µM],u,-11%
CCOC(=O)c1c(NC(=O)Cn2nnc(-c3ccc(Cl)cc3)n2)sc(C)c1C,3%,-3%,1%,-16%,-3%,-5%
O=C(NCCN1CCOCC1)c1ccc(N2CCCC2)c([N+](=O)[O-])c1,-1%,x,16µM*,-59%,-1%,-1%
CCOc1ccc(C(=O)NC(=S)Nc2ccc(NC(=O)CC)cc2)cc1[N+](=O)[O-],4%,-20%,u,35%[0.074 µM],27%,10%
CN(Cc1ccccc1)S(=O)(=O)c1ccc(Cl)nc1,1%,-22%,22µM*,-7%,-8%,-5%
O=C(CSc1nnc(-c2cccs2)n1-c1cccc(Cl)c1)c1cccc2c1OCCO2,-1%,-23%,u,9%,-12%[9.22 µM],-1%
CNC(=S)N(Cc1ccc(OC)cc1)C1CC(=O)N(c2ccc(Cl)cc2)C1=O (stereo not given),-1%,-18%,u,-69%,u,3%
CC(=O)N(CCC(c1ccccc1)c1ccco1)Cc1cccs1 (stereo not given),-2%,28µM*,1.4µM*,-6%,u,-8%
Cc1ccccc1CN1CCN(CC(=O)NCc2ccccc2)C1=O,8%,-5%,-1%,4.5µM*,-3%,u
CC1CCCCC1NC(=O)CSc1ccc([N+](=O)[O-])cc1 (stereo not given),7%,x,x,26%[10 µM],5%[9.22 µM],-2%
Cc1ccc2nc(C3CCN(CC(=O)Nc4ccc5c(c4)OCCO5)CC3)[nH]c2c1,2%,-5%,22µM*,-22%,1%,6%
SMILES,CBFb RUNX1 block,HPGD block,ALDH1A1 block,HTT ATP protect,HttQ103 aggreg,KDM4E inh
CCN(c1cccc(C)c1)S(=O)(=O)c1ccc2c3c(cccc13)C(=O)N2,14%,-22%,-10%,-15%[1.9 µM],u,u
CC(C)Cn1c(N)c(C(=O)COC(=O)c2ccc([N+](=O)[O-])o2)c(=O)n(C)c1=O,7%,x,18µM*,26%[10 µM],-8%,-14%
COc1ccccc1N(C)S(=O)(=O)c1ccc(C(=O)NCC(C)C)cc1,-3%,25µM*,-1%,-2%,15%,-2%
Cc1ccc(-c2cnc3c(Cl)c(C)nn3c2)cc1,-4%,x,-7%,-26%[10 µM],-3%,4%
Cn1c(=O)c(-c2cc(Br)ccc2N)nc2ccccc21,-15%,-5%,7%,-4%[10 µM],13µM*,-5%
CCOC(=O)CNC(=O)CSc1nc(-c2ccccc2)ns1,1%,x,25µM*,x,3%,-1%
CCOC(=O)N1CCN(c2ncnc3c2[nH]c2ccc(F)cc23)CC1,7%,-21%,-13%,-49%,7.1µM*,u
C=CCn1c(NCCc2ccccc2)nc2c1c(=O)n(C)c(=O)n2C,-2%,-3%,11%,11%[10 µM],11µM*,-6%
COCCn1c(SCC(=O)N2CCc3ccccc3C2)nc2cc(Cl)ccc2c1=O,2%,-13%,u,x,-32%,1%
COC(=O)c1ccc(C)cc1,2%[21.7 µM],-8%,-10%,7%,x,x
Cn1c(SCC(=O)N2CCN(c3ccccc3)CC2)nnc1-c1ccccc1,-2%,-1%,7.9µM*,5%,5%,3%
COc1ccc(-c2c[n+]3c(n2-c2ccccc2)CCCCC3)cc1,5%,-2%,20%,16%[10 µM],u,4%
Cc1c(C(=O)OCCOC(C)C)[nH]c2c1C(=O)CC(c1ccco1)C2 (stereo not given),-12%,-10%,25µM*,-51%[10 µM],16%,-11%
CC1CCN(C(=O)c2ccc(SCc3ccccc3F)c([N+](=O)[O-])c2)CC1,-2%,25µM*,u,28%[10 µM],-11%,-8%
CCC1(c2ccc(Cl)cc2)NC(=S)N(c2ccc(C)cc2)N1 (stereo not given),1%,u,28µM*,x,25%,u
O=C(C1CCCN(Cc2ccccc2)C1)N1CCc2ccccc2C1 (stereo not given),-1%,-3%,-15%,19%,-17%,u
S=C(NCCc1ccccc1)NCCc1ccccc1,1%,-2%,-7%,30%[0.074 µM],-1%,9%
CCOc1cc(C)c(C(C)C)cc1S(=O)(=O)n1cnc(C)c1,-2%,x,u,-21%,-5%,-1%
Cn1c(C(=O)N2CCc3ccccc3C2)cc2oc3ccccc3c21,-30%,0.71µM*,-8%,0%[10 µM],u,u
Nc1ccc(C(=O)c2cccs2)cc1[N+](=O)[O-],1%,x,-8%,7%[10 µM],5%[9.22 µM],-14%
COc1ccc(-c2cc(=O)oc3cc(OC(=O)C4CCCCC4)ccc23)cc1,12%,u,-3%,-3%[10 µM],u,u
Cc1csc(N/N=C\c2cccnc2)n1,-4%,x,11µM*,19%,-2%,u

# Bioassay records (PubChem)
